Reference: PubChem BioAssay AID2546 (National Center for Advancing Translational Sciences (NCATS), 2010)
Screen size: about 310,000 compounds; about 11,000 (3.5%) were called active. A call without a number means that no potency is given here. Another 8% or so got no clear call; they are omitted. For the sample, actives were picked, then their nearest neighbours and some compounds at random. A number with no mark means an inactive call. Calls come from the whole dose curve; as a rule, active = well fitted inhibition curve with a large enough effect; inconclusive = small, poorly fitted or top-dose-only effect, or effect the other way; inactive = flat fitted curve, though single readings scatter.

Test: VP16 counterscreen qHTS for inhibitors of ROR gamma transcriptional activity;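 note: Gal4-VP16 expression switched on by copper sulfate through the metallothionein promoter; nearly all actives have a fitted effect of over 50% in size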
Conditions: Drosophila S2 Gal4-VP16 UAS-luciferase, luminescence, 20 h; series mostly up to 53.6 µM
Text: NIH Molecular Libraries Probe Production Network [MLPCN]
NIH Chemical Genomics Center [NCGC]
Assay Provider: Dan Littman, New York University
The retinoic acid-related orphan receptor (ROR) gamma is a transcription factor that has a central role in the differentiation of Th17 cells, a subset of T helper cells that secrete the inflammatory cytokines IL-17, IL-17F, and IL-22. Th17 cells have been implicated in graft versus host disease, autoimmune disease and asthma. ROR gamma is induced in naive T helper cells in the presence of TGF-beta combined with IL-6, IL-21, or IL-23, and thereafter directs the expression of the Th17 lineage cytokines. To identify nonspecific inhibitors, a Drosophila Schneider cell line was stably transfected with two vectors: a gene expressing a fusion of the Gal4 DNA binding domain and VP16 transactivation domain under the control of the metallothionine promoter and a Photinus luciferase reporter regulated by the Gal4 binding site enhancer, UAS. […] Small molecule inhibitors that inhibit components common to the RORgt and VP16 assays, such as the Gal4 DNA binding domain or the UAS luciferase reporter, will be active in both assays and thus scored as nonspecific.
For screening, 600 cells in 4 uL/well were dispensed into white solid 1536-well plates (Grenier) using a solenoid-based dispenser. Following transfer of 23 nL compound or DMSO vehicle by a pin tool, the plates were incubated 1 hr at ambient temperature, and 1 uL/well copper sulfate (700 uM final concentration) was added. The plates were centrifuged 15 s at 1000 RPM and incubated 20 hr at ambient temperature. After addition of 1.5 uL Photinus luciferase detection reagent, the plates were incubated 10 min at ambient temperature and then read by a ViewLux (Perkin Elmer) to detect luminescence.
Potency is the fitted concentration of half-maximal effect.

| Compound | Potency | activity, negative = inhibition |
| --- | --- | --- |
| Cn1c(SCC(=O)N2CCCC2)nnc1-c1cccs1 | inactive |  |
| COc1ccc2[nH]c(C(=O)N/N=C/c3cc(OC)c(OC)c(OC)c3)cc2c1 | inactive |  |
| COc1cc(/C=N/Nc2nn3cnnc3c3ccccc23)cc(OC)c1OC | inactive |  |
| CN(Cc1ccccc1)C(=O)C1CCCN(c2ncnc3c2nc2n3CCCCC2)C1 (stereo unspecified) | inactive |  |
| CCOc1ccc(NC(=O)c2nc(SCC)ncc2Cl)cc1 | inactive |  |
| COc1ccc(C(O)(C2CCCCC2)C(CN2CCCC2)c2ccccc2)cc1 (stereo unspecified) | inactive |  |
| CCOC(=O)c1c(NC(=S)Nc2ccccc2C)sc2c1CCC2 | 5.62 µM (active) |  |
| CC1CN(C(=O)CCC(=O)NCCCN2CCC(Cc3ccccc3)CC2)c2cc(Cl)ccc2O1 (stereo unspecified) | inactive |  |
| CCc1nn(CCCC(=O)Nc2ccc(C)c(C)c2)c(=O)c2cc3occc3n12 | inactive |  |
| Cc1ccc(/C=N/NC(=O)C2=NNC(c3ccccc3)(c3ccccc3)C2)c(O)c1 | 1.26 µM (active) |  |
| Cc1[nH]c2ccccc2c1C(=O)CN1CC(C)CC(C)C1 (stereo unspecified) | inactive |  |
| CCCCC(C(=O)NC(C)(C)C)N(Cc1ccccc1)C(=O)c1snc(C(N)=O)c1N (stereo unspecified) | inactive |  |
| COCCc1nn2c(=O)cc(COC(=O)c3cc(OC)c(OC)c(OC)c3)nc2s1 | inactive |  |
| CCn1c(CC(=O)Nc2ccccc2C)nnc1SCC(=O)NC1=NCCS1 | inactive |  |
| CCn1c(NC(=O)c2nn(C)cc2Br)nc2ccccc21 | 5.01 µM (active) |  |
| Cc1nn(C)c(Cl)c1CN1CCC(Oc2ccc(C(=O)N3CCCC3)cc2)CC1 | inactive |  |
| COCCCNS(=O)(=O)c1cccc(S(=O)(=O)c2cccc(S(=O)(=O)NCCCOC)c2)c1 | inactive |  |
| O=C(c1cc(-c2ccc(Cl)cc2)on1)N1CCN(c2ccccc2)CC1 | inactive |  |
| CN(C)S(=O)(=O)c1cccc(C(=O)OCC(=O)N2CCCC2=O)c1 | inactive |  |
| Cc1ccc(C(=O)N/C(=C\c2cn(S(=O)(=O)N(C)C)c3ccccc23)C(=O)N2CCCC2)cc1 | inactive |  |
| CCN(CC)CCn1c(/N=C/c2cc(Br)ccc2O)nc2ccccc21 | 6.31 µM (active) |  |
| CC/C(=N\NC(=S)NC(C)C)c1ccc(OC(F)F)cc1 | inactive |  |
| CCOC(=O)c1c(C)[nH]c(=S)c(C#N)c1-c1ccccc1 | 17.8 µM (active) |  |
| COC(=O)c1ccc2c(=O)n(CCN3CCOCC3)c(SCC(=O)Nc3cccc(OC)c3)nc2c1 | inactive |  |
| Cc1ccccc1OCC(=O)Nc1ccc(S(=O)(=O)N2CCOCC2)cc1 | inactive |  |
| Cc1cccc(C(=O)OCC(=O)Nc2ccc(F)cc2)c1 | inactive |  |

| Compound | Potency | activity, negative = inhibition |
| --- | --- | --- |
| CCCC(C)NC(=O)C1CCN(C(=O)C2CC(=O)N(c3ccc(C)cc3)C2)CC1 (stereo unspecified) | inactive |  |
| COc1cc2c(cc1OC)C(c1ccccc1Br)NC(=O)C2 (stereo unspecified) | inactive |  |
| COCCN1C(=O)C(=O)/C(=C(/O)c2ccc(S(=O)(=O)N3CCOCC3)cc2)C1c1ccc(OC)c(OC)c1 (stereo unspecified) | inactive |  |
| Cc1cc(=O)[nH]c(Nc2cccc(Br)c2)n1 | inactive |  |
| Cn1cc(S(=O)(=O)Nc2ccc(Cl)cc2Cl)c(=O)n(C)c1=O | inactive |  |
| O=C(N/N=C/c1c[nH]c2ccccc12)c1ccccc1O | 6.31 µM (active) |  |
| Cc1nc2ccc(C(=O)N/N=C/c3ccc(O)cc3)cc2[nH]1 | inactive |  |
| COc1ccc(NC(=O)c2nc(-n3nc(C)cc3C)ccc2Cl)cc1Cl | inactive |  |
| Nc1nc(Nc2ccccc2F)nc(NC2CCCCC2)c1[N+](=O)[O-] | inactive |  |
| Cc1cccc(C(=O)NC(=S)N(C)C2CCCCC2)c1 | 2.24 µM (active) |  |
| COc1ccc(NC(=O)C2CCC(CNC(=O)[C@@H]3Cc4ccccc4CN3)CC2)cc1 (stereo partly specified) | inactive |  |
| Cc1ccc(SCC(=O)Nc2ncc(C)s2)cc1 | inactive |  |
| O=C(NNC(=S)Nc1ccc(F)cc1)[C@H]1C[C@@H]1c1ccccc1 | inactive |  |
| COc1cccc(N2C(=O)CN(Cc3ccccc3)C2=S)c1 | inactive |  |
| COc1ccc(C(=O)O/N=C(\N)Cc2ccc(Cl)cc2Cl)cc1OC | 7.08 µM (active) |  |
| CCOc1ccc2[nH]c(=O)c(CN(CCCO)S(=O)(=O)c3ccc(F)cc3)cc2c1 | inactive |  |
| Cc1cccc(NC(=S)NCCc2ccc(F)cc2)c1C | 6.31 µM (active) |  |
| O=C(/C=C/c1ccc(F)cc1)NCCNC(=O)/C=C/c1ccc(F)cc1 | inactive |  |
| CCOC(=O)c1ccc(NC(=O)c2cccnc2)cc1 | inactive |  |
| O=C(c1ccccc1F)N(Cc1ccccc1)Cc1ccccc1 | inactive |  |
| CCc1ccccc1NC1c2ccccc2C(=O)N1c1cccnc1 (stereo unspecified) | inactive |  |
| CC(=O)N1CCCc2cc(S(=O)(=O)N3CCCC(C(=O)N4CCN(c5cccc(Cl)c5)CC4)C3)ccc21 (stereo unspecified) | 3.98 µM (active) |  |
| O=C(Nc1ccc2cn[nH]c2c1)c1ccc(S(=O)(=O)N2CCOCC2)cc1 | inactive |  |
| Nc1ccc(Oc2ccc(Cl)cc2)cc1 | inactive |  |
| COc1cc(NC(=S)NCCSc2ccc(C)cc2)cc(OC)c1 | 6.31 µM (active) |  |
| O=C(CN1CCN(Cc2ccccc2)CC1)Nc1ccc(F)c(F)c1 | inactive |  |

| Compound | Potency | activity, negative = inhibition |
| --- | --- | --- |
| COc1ccc(C(=O)CSc2nc(C)cc(C)n2)cc1[N+](=O)[O-] | inactive |  |
| CCCn1nc(NC(=O)C(C)C)c2cc3cc(OC)ccc3nc21 | inactive |  |
| Cc1nc2ccccc2cc1OCc1ccc(F)cc1 | 6.31 µM (active) |  |
| O=C(N/C(=C/c1ccc(Cl)cc1)C(=O)N1CCCCC1)c1ccco1 | inactive |  |
| C=CCOc1c(Br)cc(/C=N\n2nnnc2N)cc1OC | inactive |  |
| CC1=C(C(N)=O)C(c2ccc(Br)cc2)n2ncnc2N1 (stereo unspecified) | inactive |  |
| COc1ccc(CCc2nc(-c3cccs3)no2)cc1 | inactive |  |
| O=c1[nH]cnc2c1c(-c1ccccc1)cn2-c1ccc(F)cc1 | inactive |  |
| O=C(/C=C/c1cccc([N+](=O)[O-])c1)N1CCN(Cc2ccccc2)CC1 | inactive |  |
| COc1ccc(/C=N/NC(=O)C2CC2)c(OC)c1OC | inactive |  |
| CCc1nnc(NC(=O)C2CCCN2S(=O)(=O)c2ccccc2)s1 (stereo unspecified) | inactive |  |
| O=C(NCCCN1CCOCC1)c1cc(-c2ccccc2F)no1 | inactive |  |
| Cc1cc(NC(=O)c2cnn3cccnc23)n(-c2ccccc2)n1 | inactive |  |
| Cc1ccc(NC(=O)C(=O)NCc2ccco2)c(C)c1 | inactive |  |
| CCOC(=O)c1c(NC(=O)C2(C)Cc3ccccc3C(=O)O2)sc2c1CCCC2 (stereo unspecified) | inactive |  |
| CN(Cc1ccc(F)cc1Cl)S(=O)(=O)c1cccs1 | inactive |  |
| Cc1sc2nc(SCCO)n(-c3ccccc3)c(=O)c2c1C | inactive |  |
| Cc1ccc(-n2nc3c(=O)n(C(C)C(=O)NCc4ccc5c(c4)OCO5)nc(C)c3c2C)cc1 (stereo unspecified) | inactive |  |
| COc1ccc(NS(=O)(=O)c2ccc(Oc3c(C#N)cccc3C#N)cc2)cc1 | 3.98 µM (active) |  |
| O=C1CC(Sc2ncn[nH]2)C(=O)N1c1ccccc1 (stereo unspecified) | inactive |  |
| Cc1ccccc1-n1c(C)cc(/C=N/NC(=O)c2ccc(CN3CCOCC3)cc2)c1C |  | -2.91% [at 0.365 µM] |
| COc1ccccc1N1CCN(C(=O)c2cc(=O)c3cc(C)cc(C)c3o2)CC1 | inactive |  |
| C=C(C)COc1ccc(-c2ncncc2-c2ccc(OC)cc2)c(O)c1 | inactive |  |
| Cc1cccc(C)c1NC(=O)C(Cl)C(=O)c1ccccc1 (stereo unspecified) | 22.4 µM (active) |  |
| CC1CCN(C(=O)CCNC(=O)c2ccccc2)CC1 | inactive |  |
| Cc1cc(O)c(C(=O)/C=C/c2c(F)c(F)c(F)c(F)c2F)c(=O)o1 | inactive |  |

| Compound | Potency | activity, negative = inhibition |
| --- | --- | --- |
| Cc1nc2ccccc2c(C)c1C(=O)c1ccc(F)cc1 | inactive |  |
| C/C(=N/OC(=O)c1ccc(Br)cc1)c1ccc(C)cc1 | inactive |  |
| COc1ccc(-c2nc3c(s2)CCc2onc(-c4ccc(OC)cc4)c2-3)cc1 | inactive |  |
| O=C(NCCc1nnc2ccc(SCC(=O)N3CCOCC3)nn12)c1ccccc1 | inactive |  |
| Cc1cccnc1CCNC(=O)C1CCC(=O)N(Cc2cccc(F)c2)C1 (stereo unspecified) | inactive |  |
| CCC(=C/c1sc2ccc3ccccc3c2[n+]1C)/C=C1\Sc2ccc3ccccc3c2N1C | 1 µM (active) |  |
| O=C(NCCc1ccccc1)C1CC1 | inactive |  |
| COC(=O)c1sccc1NC(=O)COc1ccc(Cl)cc1 | inactive |  |
| CCn1cc(S(=O)(=O)c2cccc(C)c2)c(=O)c2cc(F)c(N3CCN(C)CC3)cc21 | inactive |  |
| O=C(NC(Nc1nc2ccc([N+](=O)[O-])cc2s1)(C(F)(F)F)C(F)(F)F)c1ccccc1 | 2.82 µM (active) |  |
| COc1cc(/C=N/Nc2ccc(C)cc2)cc(Br)c1O | inactive |  |
| COc1ccccc1C1C2=C(COC2=O)Nc2cc3c(cc21)OCO3 (stereo unspecified) | inactive |  |
| Cc1ccc(NC(=S)NCCc2ccc(Cl)cc2)c(C)c1 | 3.16 µM (active) |  |
| CC1=NN(C(=O)c2ccccc2Br)C(O)(c2cccnc2)C1 (stereo unspecified) | 12.6 µM (active) |  |
| Cc1nn(-c2ccccc2)c(Cl)c1/C=N/NC(=O)c1nn(C)cc1[N+](=O)[O-] | inactive |  |
| O=S(=O)(Nc1ccccn1)c1ccc(Oc2ccccc2)cc1 | inactive |  |
| CCCOc1ccc(C2=CSC3=NCCN23)cc1Cl | inactive |  |
| CC(=O)c1ccc(S(=O)(=O)N(C)CCCC(=O)N(C)Cc2ccccc2F)cc1 | inactive |  |
| O=[N+]([O-])c1c(NCCO)cc(Sc2nc3ccccc3s2)c2nonc12 | 5.01 µM (active) |  |
| Cc1ccc(S(=O)Cc2ccc(C(=O)N3CCN(C4CCCCC4)CC3)o2)cc1 (stereo unspecified) | inactive |  |
| CCCCC(=O)NCc1ccc(F)cc1 | inactive |  |
| Cc1nc2c(c(=O)n1Cc1ccco1)c1nc3ccccc3nc1n2Cc1ccccc1 | inactive |  |
| Cn1c(-c2ccc(F)cc2)cnc1SCC(=O)NNC(=O)Cc1ccccc1 | inactive |  |
